Screening data: PubChem, The Scripps Research Institute Molecular Screening Center
Most compounds without a hit are left out; they make up all but 3.5% or so of the library.
GPR151 ag = activators of human GPR151, primary screen, cell-based, PathHunter beta-arrestin, luminescence. G-protein coupled receptor 151 (Homo sapiens), Q8TDV0. PathHunter beta-arrestin GPR151 cells. activation, % at 11.2 µM. hit rate 1% among 650,000. AID 1508602, 2020; in the data active = activation above about 4.9%
Target sequence (Q8TDV0 whole entry, looked up): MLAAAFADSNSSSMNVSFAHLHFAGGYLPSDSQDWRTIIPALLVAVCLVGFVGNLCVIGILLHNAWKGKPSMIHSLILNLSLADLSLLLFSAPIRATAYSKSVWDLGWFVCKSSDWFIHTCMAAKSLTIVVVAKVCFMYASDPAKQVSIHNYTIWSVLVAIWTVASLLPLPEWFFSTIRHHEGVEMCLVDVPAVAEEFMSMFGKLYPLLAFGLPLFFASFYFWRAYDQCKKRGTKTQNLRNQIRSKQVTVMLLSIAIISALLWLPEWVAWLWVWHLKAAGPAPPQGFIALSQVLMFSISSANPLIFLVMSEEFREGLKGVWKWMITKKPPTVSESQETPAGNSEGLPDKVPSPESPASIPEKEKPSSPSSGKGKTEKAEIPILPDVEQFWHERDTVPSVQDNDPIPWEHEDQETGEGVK
MITF primary = MITF inhibitors, primary screen, biochemical, AlphaScreen, human. AlphaScreen MITF homodimerization, bead proximity signal. Microphthalmia-associated transcription factor (Homo sapiens), O75030. hit rate 0.91% among 650,000. AID 1259374, 2018. inhibition, % at 2.6 µM; in the data active = inhibition above about 50%
TEAD-YAP inh = TEAD-YAP interaction inhibition, primary screen, TEAD-YAP interaction inhibitor project, luminescence, HEK-TIYL cells. TEAD-Gal4/YAP UAS-luciferase luminescence. inhibition, % at 9.12 µM. hit rate 1.4% among 640,000; in the data active = inhibition above about 32%
FBW7 activator = FBW7 E3 ligase activators, primary screen, biochemical, AlphaScreen, human | hit rate 0.13% among 650,000 | F-box/WD repeat-containing protein 7 (Homo sapiens), Q969H0 | AlphaScreen FBW7–phospho-cyclin E peptide binding, activator screen | normalized activity (activation), % at 26.1 µM | AID 1259310, 2017; in the data active = normalized activity above about 1.9%;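 note: purified mutant Fbw7 with reduced substrate affinity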
Large screens that a line does not name were inactive; ! = not active in a repeat.

O=C(CCl)N(c1ccccc1)c1ccccc1	TEAD-YAP inh 66
COc1ccc(-n2nc3c(c2NC(=O)c2cc([N+](=O)[O-])ccc2Cl)CSC3)cc1	TEAD-YAP inh 61
CCOC(=O)c1[nH]c2ccccc2c1NC(=O)OC	none
O=C(Nc1ccccc1Cl)c1cc([N+](=O)[O-])ccc1O	TEAD-YAP inh 60.4
COC(=O)/C=C/CSc1nnc(-c2ccc(Cl)cc2Cl)o1	TEAD-YAP inh 91
Cn1cnc2c1c(=O)n(CC(=O)NN)c(=O)n2C	none
CC1Oc2ccccc2N(CC(=O)N(C(C)C)C(C)C)C1=O (stereo not given)	TEAD-YAP inh 51
COc1ccc(C(=O)COC(=O)c2cccc(S(=O)(=O)N3CCOCC3)c2)cc1	none
O=C(Nc1ccc(Cl)cc1)c1c(Cl)nsc1Cl	TEAD-YAP inh 76
COC(=O)C1CCCCN1Cc1ccc2c(c1)CN(C(=O)Cc1csc(C)n1)CCO2 (stereo not given)	none
COCCCN1C(=O)/C(=C/c2ccc(C)cc2)SC1=S	none
COCCn1c(C)cc(/C=C2\C(=O)NC(=S)N(c3cccc(OC)c3)C2=O)c1C	none
C#CCn1c(=NC(=O)C2COc3ccccc3O2)sc2cc(OC)c(OC)cc21 (stereo not given)	TEAD-YAP inh 34.7
COCCNc1ccc2ncc(-c3ccc4c(c3)OCO4)n2n1	TEAD-YAP inh 39
CCNc1nc(C)cc(NCc2cccc(C(F)(F)F)c2)n1	none
O=C(CCCC(=O)N(CC(=O)NC1CCCCC1)Cc1ccccc1)Nc1ccccn1	none
CCOC(=O)c1sc2ncnc(Nc3ccc(C)cc3C)c2c1C	TEAD-YAP inh 55
CC(C)(C)c1ccc(C(=O)NCCOc2ccccc2)cc1	TEAD-YAP inh 36
CCC(=O)Nc1nnc(SCC(=O)Nc2ccc(N(C)C)cc2)s1	none
COc1cccc(C2(O)CSC3=C(C#N)C(c4cccc(F)c4)CC(=O)N32)c1 (stereo not given)	TEAD-YAP inh 48
Cc1ccc(CCC(=O)Nc2ncc(Cc3ccccc3Cl)s2)o1	TEAD-YAP inh 56.4
Cc1ccnc(SCc2nc3ccc(Cl)cn3c2Br)n1	none
O=C1CC(c2ccccc2)CC2=C1C(c1cc(F)ccc1F)Nc1ccccc1N2 (stereo not given)	none
Cc1oc(-c2ccc(Cl)cc2)nc1CN1CCCC(C(=O)NCc2cccnc2)C1 (stereo not given)	TEAD-YAP inh 46
O=C(c1cccs1)n1cccn1	none
CC(=O)Nc1cccc(NC(=O)CSc2ccc(-c3nc4cc(C)c(C)cc4[nH]3)cn2)c1	none
COc1ccc(NC(=O)N(Cc2ccc(F)cc2)C2CC(=O)N(c3ccccc3)C2=O)cc1 (stereo not given)	none
Cc1cccc(C(=O)Nc2sc3c(c2C(=O)O)CCC3)c1	TEAD-YAP inh 65.8
O=C(O)CCc1nn2c3ccccc3n(CCN3CCCCC3)c2nc1=O	none
CC1=C(C(=O)OC2CCCCC2)C(c2cccc(O)c2)C2=C(CC(c3ccccc3)CC2=O)N1 (stereo not given)	none
O=C(O)c1cc(N2C(=O)C3CCCCC3C2=O)ccc1N1CCOCC1 (stereo not given)	none
O=C(Cn1cncn1)N/N=C/c1ccccc1Cl	none
COc1cccc2sc(=NC(=O)c3nc4ccccc4s3)n(C)c12	TEAD-YAP inh 70.9
O=C(O)C1Nc2c(Cl)cc(Cl)cc2C2C=CCC12 (stereo not given)	MITF primary 59.4
CC(C)/C=C1/CCCc2c1[nH]c1ccccc1c2=O	TEAD-YAP inh 42.3
Cn1c(SCC(=O)Nc2ccc3nc(SCC(=O)Nc4ccccc4F)sc3c2)nnc1-c1ccc(Cl)cc1Cl	none
Nn1c(SC/C=C/c2ccccc2)nnc1-c1ccccc1	none
Oc1ccc(CCNc2ccnc(Nc3ccc(N4CCOCC4)cc3)n2)cc1	TEAD-YAP inh 44.5
Cn1c(=O)c2c(nc(Cl)n2Cc2cccc(C(F)(F)F)c2)n(C)c1=O	TEAD-YAP inh 37
COc1ccc(C(=O)/C=C\Nc2cccc(F)c2)cc1	TEAD-YAP inh 34.6
Cc1ccc(OCC(=O)NCc2nc(-c3ccccc3)no2)c(Br)c1	none
COc1ccc(N(CC(=O)c2ccc(C3CCCCC3)cc2)C2=NCCCCC2)c(OC)c1	TEAD-YAP inh 55
CCc1ccc(-c2nc(CSCC(=O)NCCN(C)C)c(C)o2)cc1	TEAD-YAP inh 38
CCN1C(=O)Cc2cc(NC(=O)NCc3ccccc3)ccc21	none
CCOC(=O)N1CCc2c(sc(NCc3cc(OC)c(OC)cc3OC)c2C(=O)Nc2cc(Cl)ccc2OC)C1	none
CCN(CC)c1nc(Nc2ccc(NC(C)=O)cc2)nc(N2CCN(Cc3ccc4c(c3)OCO4)CC2)n1	none
COCCNc1ccc2ncc(-c3ccc(O)cc3)n2n1	TEAD-YAP inh 58
CCc1ccc2nc(SCC(N)=O)c(C#N)cc2c1	TEAD-YAP inh 50
O=C(O)c1ccccc1N=Nc1ccc(O)c2ncccc12	none
O=S(=O)(c1ccc(NC(=S)N/N=C/c2ccccc2O)cc1)N1CCOCC1	MITF primary 68, TEAD-YAP inh 61
COc1ccc(N2CCN(C(=O)CCl)CC2)cc1	TEAD-YAP inh 49
CC(=O)Oc1ccc(-c2csc(Nc3cccc(O)c3)n2)cc1	none
O=S(=O)(Nc1ccc(OCc2ccccc2)cc1)c1ccc(Br)cc1	none
Nc1nccc(-c2cnc3nc(C4COc5ccc(C(=O)NCCc6cccnc6)cc5C4)[nH]c3c2)n1 (stereo not given)	none
COC(=O)Nc1nc2ccc(C(=O)c3ccc(F)cc3)cc2[nH]1	TEAD-YAP inh 35!
CCOc1ccc2c(c1)C(c1ccc(F)cc1)=NNC(c1cccnc1)=N2	none
COC(=O)c1c(NC(=O)c2ccco2)sc(C(=O)Nc2ccc(C)cc2)c1C	TEAD-YAP inh 34.0
NC(=O)c1sc2nc3cc4c(cc3cc2c1N)OCCO4	TEAD-YAP inh 97
O=C(/C=C\Nc1ccccn1)c1ccccc1	TEAD-YAP inh 41.3
Cc1ccccc1C(=O)OCC(=O)c1cc(C)n(Cc2ccco2)c1C	TEAD-YAP inh 69.2
COc1ccc(OC)c(N(CC(=O)Nc2ccccc2F)S(C)(=O)=O)c1	none
COc1cc(C(=O)N/N=C/c2ccc([N+](=O)[O-])o2)cc(OC)c1OC	TEAD-YAP inh 34
COc1ccccc1N1CCN(c2ncnc3c2cnn3-c2ccc(C)cc2C)CC1	TEAD-YAP inh 58
COc1ccc(-c2nc(Nc3ccc(NC(C)=O)cc3)c3ncn(-c4ccsc4)c3n2)cc1	TEAD-YAP inh 43.2
COc1ccc(/C=C/C(=O)C2CC2)cc1Cn1cc([N+](=O)[O-])cn1	none
O=C(O)c1cccc(N/N=C/c2ccccn2)c1	none
COc1ccccc1CNc1nc(C)nc2sc(C)c(C)c12	TEAD-YAP inh 46.0
O=C(Nc1ccccc1C(F)(F)F)C(=O)N1CCCCC1	none
Cc1cccc(NC(=O)C2CCN(c3ccc(-c4cccs4)nn3)CC2)n1	TEAD-YAP inh 55
O=C(Nc1cccc(F)c1)c1cccn(OCc2ccccc2F)c1=O	none
O=c1nc(N/N=C/C=C/c2ccccc2)cn[nH]1	TEAD-YAP inh 50
O=C(c1cccs1)N1CCN(c2ccc(-c3ccc(F)cc3)nn2)CC1	none
O=C(CCn1nnc2ccccc2c1=O)NCc1ccc2c(c1)OCO2	none
